Reference: PubChem BioAssay AID1851 (National Center for Advancing Translational Sciences (NCATS), 2009)
Among all 16,000 compounds or so, about 4,000 (25%) were called active. Not shown: some 26% with an inconclusive outcome. The call rests on the fitted dose curve; in most records, active means well fitted curve in the direction sought with a large enough effect; inconclusive means small, poorly fitted or top-dose-only effect, or effect the other way; inactive means no such curve, though single readings can be large or run the other way. These entries were drawn from the full list.

Each molecule was assayed against Cytochrome P450 2C9 (Homo sapiens) (UniProt P11712) (assay: Cytochrome panel assay with activity outcomes). Details: recombinant CYP, pro-luciferin dealkylation, luminescence, p450-cyp2c9; series mostly up to 57.1 µM; activity, negative = inhibition: at the top concentration.
On the % scale 0 is the no-effect control and ±100 the full control effect.

Cytochrome P450 2C9 (Homo sapiens), sequence (P11712 whole entry, looked up): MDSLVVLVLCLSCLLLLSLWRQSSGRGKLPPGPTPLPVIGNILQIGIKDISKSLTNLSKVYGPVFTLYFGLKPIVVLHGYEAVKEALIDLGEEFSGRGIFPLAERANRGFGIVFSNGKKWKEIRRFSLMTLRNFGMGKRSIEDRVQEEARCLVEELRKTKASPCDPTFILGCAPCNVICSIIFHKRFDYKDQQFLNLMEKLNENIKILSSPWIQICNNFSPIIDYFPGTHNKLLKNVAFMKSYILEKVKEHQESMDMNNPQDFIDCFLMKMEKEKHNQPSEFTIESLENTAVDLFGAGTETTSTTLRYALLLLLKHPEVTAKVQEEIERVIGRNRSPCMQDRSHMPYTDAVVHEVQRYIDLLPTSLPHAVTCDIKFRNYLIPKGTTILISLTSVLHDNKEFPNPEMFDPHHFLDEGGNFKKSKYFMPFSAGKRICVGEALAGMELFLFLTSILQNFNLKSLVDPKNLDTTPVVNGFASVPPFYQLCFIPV

Q: How did the AC50 turn out when `Cc1cccc(NC2=NC(=S)N(c3ccc(C(=O)O)cc3)C23CCCCC3)c1` was run?
A: The AC50 was 25.1 µM (active).

Q: For `COc1cccc(CN2C(=O)N(C(C)C)C(N(O)C(=O)NC(C)C)C2(C)C)c1OC` (stereo unspecified), which AC50 is on record?
A: Its AC50 is 15.8 µM (active).

Q: For `CCC(c1nnnn1CC1CCCO1)N(CCN1CCOCC1)Cc1cc2cc(C)ccc2[nH]c1=O` (stereo unspecified), which “activity, negative = inhibition” value is on record?
A: Its value is -10% (inactive).

Q: Which AC50 does the source give for `O=C(Nc1cccc(F)c1)/C(=C\c1ccco1)NC(=O)c1cccs1` here?
A: The AC50 was 31.6 µM (active).

Q: `COc1ccc(NC(=O)c2cc(S(=O)(=O)N3CCS(=O)(=O)CC3)ccc2Cl)cc1` was tested. Which “activity, negative = inhibition” value did it give?
A: Its value is -7.18% (inactive).

Q: With `CC1(C)Oc2ccc(C#N)cc2[C@H](N2CCCC2=O)[C@H]1O` as the molecule, how does the AC50 read?
A: Its AC50 is “inactive”.

Q: `CCSc1nc2c(c(=O)[nH]1)C(c1ccccn1)C1=C(CC(C)(C)CC1=O)N2` (stereo unspecified) was tested. Which “activity, negative = inhibition” value did it give?
A: Its value is -6.53% (inactive).

Q: With `CNc1cc(-c2ccccc2CN(C)C)ncn1` as the molecule, how does the activity, negative = inhibition read?
A: The activity, negative = inhibition was 24.8% [at 2.29 µM] (inactive).

Q: How did the “activity, negative = inhibition” value turn out when `COc1ccc(C(=O)N2CCC[C@@]3(CCN(C(=O)NC(C)C)C3)C2)cc1` was run?
A: Its value is -2.78% (inactive).

Q: With `O=C(Cc1ccccc1)NCCSCc1ccc(Cl)cc1` as the molecule, how does the AC50 read?
A: Its AC50 is 3.98 µM (active).

Q: How did the AC50 turn out when `Cc1cc2nc(CCN(C(=S)NCC(C)C)C3CCCC3)[nH]c2cc1C` was run?
A: The AC50 was 7.94 µM (active).

Q: With `CCCS(=O)(=O)N1CCCC(C(=O)NCCN(C)Cc2ccccc2)C1` (stereo unspecified) as the molecule, how does the “activity, negative = inhibition” value read?
A: The value was -6.79% (inactive).

Q: With `CC(C)/C(=N/[N+](C)(C)C)c1ccccc1` as the molecule, how does the activity, negative = inhibition read?
A: Its activity, negative = inhibition is 9.65% [at 11.4 µM] (inactive).

Q: For `CN1CCN(C2=Nc3ccccc3Oc3ccc(Cl)cc32)CC1`, which “activity, negative = inhibition” value is on record?
A: The value was 2.74% (inactive).

Q: With `Cc1cc(OCc2nc(N)nc(N)c2-c2ccc(Cl)c(Cl)c2)ccc1[N+](=O)[O-]` as the molecule, how does the AC50 read?
A: Its AC50 is 1.58 µM (active).

Q: For `O=C(NC(=S)Nc1ccc2c(c1)OCO2)c1ccccc1`, which AC50 is on record?
A: Its AC50 is 3.98 µM (active).

Q: For `Cc1ccc(CSc2nc3c(c(SCC(=O)O)n2)CCCC3)cc1`, which AC50 is on record?
A: Its AC50 is 5.62 µM (active).

Q: With `C1COC(NC(C2CC2)C2CC2)=N1` as the molecule, how does the “activity, negative = inhibition” value read?
A: Its value is -5.58% (inactive).

Q: How did the “activity, negative = inhibition” value turn out when `Cc1nc2cnc(Oc3cccc(Cl)c3)nc2n(CCc2ccccc2)c1=O` was run?
A: Its value is -19.9% (inactive).

Q: Which AC50 does the source give for `COC(=O)CCSc1cc([N+](=O)[O-])cc2c1c(C1OCCS1)nn2-c1ccccc1` (stereo unspecified) here?
A: Its AC50 is 10 µM (active).

Q: How did the AC50 turn out when `CCOc1ccc(OCc2ccc(C(=O)N3CCc4ccccc4C3)o2)cc1` was run?
A: Its AC50 is 5.01 µM (active).

Q: For `O=C(c1ccco1)N1CCC[C@@]2(CCN(Cc3ccccc3)C2)C1`, which “activity, negative = inhibition” value is on record?
A: The value was 2.14% (inactive).

Q: For `CCN1CCc2c(sc(N)c2C(N)=O)C1`, which “activity, negative = inhibition” value is on record?
A: The value was -3.22% (inactive).

Q: `COc1ccc(COC(=O)N/N=C(\C)CC(=O)Nc2c(C)cc(C)cc2C)cc1` was tested. Which AC50 did it give?
A: The AC50 was 14.1 µM (active).

Q: `CCN(C(=S)Nc1ccccc1F)C1CCCCC1` was tested. Which “activity, negative = inhibition” value did it give?
A: The value was -17% (inactive).

Q: Which “activity, negative = inhibition” value does the source give for `O=C(NCc1ccco1)c1ccc2c(=O)n(-c3ccccc3)c(=S)[nH]c2c1` here?
A: Its value is 9.67% (inactive).

Q: With `O=C(c1ccccc1)c1nn(-c2ccccc2)c(=O)cc1C(F)(F)F` as the molecule, how does the AC50 read?
A: The AC50 was 10 µM (active).

Q: For `Cc1ccc(S(=O)(=O)c2c(C)nn(C(C)(C)C)c2OC(=O)c2cccs2)cc1`, which AC50 is on record?
A: The AC50 was 3.16 µM (active).

Q: Which activity, negative = inhibition does the source give for `COCCNc1nc(-c2ccccc2C)nc2ccccc12` here?
A: Its activity, negative = inhibition is -5.55% [at 2.29 µM] (inactive).

Q: Which “activity, negative = inhibition” value does the source give for `CCC/C=C(\CCC)C(NS(=O)(=O)c1ccc(C(F)(F)F)cc1)c1ccc(-c2ccccc2)cc1` (stereo unspecified) here?
A: Its value is -29.2% (inactive).

Q: For `COc1ccc2cc3cc(C(=O)NCc4ccc5c(c4)OCO5)oc3nc2c1`, which AC50 is on record?
A: The AC50 was 4.47 µM (active).

Q: Which “activity, negative = inhibition” value does the source give for `O=C(NCc1ccccc1Cl)c1cnccn1` here?
A: Its value is -20.1% (inactive).

Q: How did the activity, negative = inhibition turn out when `COCCNc1ccnc(-c2ccccc2CN(C)C)n1` was run?
A: Its activity, negative = inhibition is 0.0079% [at 2.29 µM] (inactive).

Q: `CC(=O)Nc1ccccc1C(=O)C(=O)O` was tested. Which “activity, negative = inhibition” value did it give?
A: The value was -6.65% (inactive).

Q: Which AC50 does the source give for `O=C(c1ccncc1)N1CCC2(CC1)CN(c1ccccc1)C2` here?
A: Its AC50 is 2.51 µM (active).

Q: How did the activity, negative = inhibition turn out when `N[C@@H](Cc1ccccc1)C(=O)O` was run?
A: The activity, negative = inhibition was 13.9% [at 11.4 µM] (inactive).

Q: For `Cn1c(=O)n2n(c1=O)[C@H]1[C@H](O)[C@H]3O[C@@H]3/C(=N/OC[C@@H](O)COCc3ccco3)[C@@H]1CC2`, which activity, negative = inhibition is on record?
A: The activity, negative = inhibition was -4.5% [at 11.4 µM] (inactive).

Q: How did the “activity, negative = inhibition” value turn out when `Cc1cnnn1-c1ccc(C(=O)CCl)cc1` was run?
A: Its value is -4.42% (inactive).

Q: For `NC(=O)C1CCN(C(=O)OCc2ccccc2)CC1`, which “activity, negative = inhibition” value is on record?
A: Its value is -21.8% (inactive).

Q: Which activity, negative = inhibition does the source give for `CO[C@@H]1COC(=O)CC=C[C@@H](C)[C@@H]2C=C[C@@H](O)[C@@H](COC(=O)C/C=C\[C@H]1C)O2` here?
A: Its activity, negative = inhibition is -2.62% [at 11.4 µM] (inactive).

Q: With `COC(=O)Cc1cc(=O)n2[nH]c(C)c(-c3ccccc3)c2n1` as the molecule, how does the “activity, negative = inhibition” value read?
A: The value was 3.63% (inactive).

Q: `N#Cc1cc2nc(O)c(O)nc2cc1[N+](=O)[O-]` was tested. Which “activity, negative = inhibition” value did it give?
A: Its value is -3.14% (inactive).

Q: With `Cc1ccc(C(=O)/C=C2\NCC(C)NC2=O)cc1` (stereo unspecified) as the molecule, how does the “activity, negative = inhibition” value read?
A: Its value is -2.82% (inactive).

Q: `O=C1Nc2ccccc2Nc2ncccc21` was tested. Which “activity, negative = inhibition” value did it give?
A: The value was -14.8% (inactive).

Q: `COCc1cc(=O)[nH]c2cc(NC(=O)C(F)(F)F)c(C)cc12` was tested. Which “activity, negative = inhibition” value did it give?
A: The value was 10.5% (inactive).

Q: With `CCn1c(-c2nonc2NC(=O)c2ccccc2)nc2ccccc21` as the molecule, how does the AC50 read?
A: Its AC50 is 0.501 µM (active).

Q: Which “activity, negative = inhibition” value does the source give for `O=C(Nc1cc2ccccc2oc1=O)C1CCCCC1` here?
A: Its value is -15.2% (inactive).

Q: Which AC50 does the source give for `Cc1ccc(-n2c(C)cc(C(=S)N3CCOCC3)c2C)cc1C` here?
A: The AC50 was 11.2 µM (active).

Q: With `O=C1CCCCCC1C1(O)C(=O)Nc2ccc(Br)cc21` (stereo unspecified) as the molecule, how does the “activity, negative = inhibition” value read?
A: The value was -11.1% (inactive).

Q: How did the “activity, negative = inhibition” value turn out when `CCCCCCCCC(=O)NCc1cc(OC)c(O)cc1I` was run?
A: Its value is -13.8% (inactive).

Q: How did the “activity, negative = inhibition” value turn out when `O=C(NCCCN1CCCC1=O)c1ccc(CNS(=O)(=O)c2ccc(F)cc2)cc1` was run?
A: Its value is -31.1% (inactive).
